Source: PubChem
HEK293 viab: GF-AFC viability counterscreen for inhibitors of alpha-synuclein gene (SNCA) expression. HEK-293-SNCA-luc viability, GF-AFC fluorescence, 24 h. Potency, µM (series often up to 57.1 µM), hits mostly cytotoxic. 150,000 compounds, 0.12% hits; note: nearly all actives have a fitted effect of over 30% in size
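HEK-293-SNCA-luc cells (1500/well) plated 24 h, then exposed 24 h to a dilution series; GF-AFC added 30 min at 37C, fluorescence 405/540 nm; normalised to medium-only and DMSO wells, Hill fit.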
IP6K1 inhibitor: Primary qHTS assay for small molecule inhibitors of Inositol hexaphosphate kinase 1 (IP6K1) | Inositol hexakisphosphate kinase 1 (Homo sapiens), Q92551 | IP6K1 kinase, ADP-Glo luminescence, 2 h; active compounds read low | activity change, % (series mostly up to about 58 µM) | 140,000 compounds, 0.81% hits | AID 1645851, 2021; in the data active = activity change below about -25%
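ADP-Glo luminescence measures ADP made by human IP6K1 during a 2 h RT reaction with ATP/IP6 (mix at 1.3 mM/130 uM); top library doses 57.5 and 19.1 uM final.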
SNCA expr inhib: Primary qHTS assay for inhibitors of alpha-synuclein gene (SNCA) expression | HEK-293 SNCA-luciferase knock-in, luminescence, 24 h | Potency, µM (titrated, usually from 57.2 µM), most hits filed as inhibitors | 140,000 compounds, 0.17% hits | AID 1671194, 2021; note: nearly all actives have a fitted effect of over 45% in size
GPT2 inhibitor: Primary qHTS assay for inhibitors of Glutamate pyruvate transaminase 2 (GPT2); Alanine aminotransferase 2 (Homo sapiens), Q8TD30; Recombinant GPT2, coupled pyruvate oxidase/HRP Amplex Red fluorescence; Potency, µM (titrated, usually from 57.7 µM), actives largely listed as inhibitors; 100,000 compounds, 0.25% hits; AID 1671188, 2021; note: nearly all actives have a fitted effect of over 60% in size
Target sequence (Q8TD30 whole entry, looked up): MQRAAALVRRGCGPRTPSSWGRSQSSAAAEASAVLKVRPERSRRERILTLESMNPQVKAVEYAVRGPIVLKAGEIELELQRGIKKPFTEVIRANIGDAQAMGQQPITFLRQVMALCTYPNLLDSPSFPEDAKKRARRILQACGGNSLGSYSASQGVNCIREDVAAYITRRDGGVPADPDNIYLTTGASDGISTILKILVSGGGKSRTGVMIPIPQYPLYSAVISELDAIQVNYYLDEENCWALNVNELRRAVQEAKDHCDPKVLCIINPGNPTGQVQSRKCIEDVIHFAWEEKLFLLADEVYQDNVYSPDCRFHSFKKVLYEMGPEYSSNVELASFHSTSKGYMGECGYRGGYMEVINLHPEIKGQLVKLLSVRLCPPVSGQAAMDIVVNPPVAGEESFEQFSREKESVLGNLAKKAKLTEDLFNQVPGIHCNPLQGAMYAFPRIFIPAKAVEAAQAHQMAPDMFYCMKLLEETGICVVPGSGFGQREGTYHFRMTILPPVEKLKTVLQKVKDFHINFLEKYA
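Fluorescence of coupled pyruvate oxidase/HRP/Amplex Red system (50uM Amplex, 30 min, dark) reports pyruvate formed by GPT2. Enzyme reaction: 10ng/uL GPT2, 2mM L-alanine, 250uM a-KG, 30 min room temperature, pH 7.5; 50uM AOA control.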
IP6K1 inh cnf: Confirmatory qHTS assay for small molecule inhibitors of Inositol hexaphosphate kinase 1 (IP6K1) | shares compounds with IP6K1 inhibitor | recombinant IP6K1 kinase, ADP-Glo luminescence, 2 h | Potency, µM (doses to about 49 µM), actives largely listed as inhibitors | 1,200 compounds, 13% hits | AID 1645852, 2021; note: nearly all actives have a fitted effect of over 65% in size
Numbers stand for hits; i = inactive; ? = inconclusive; nt = no result given; ! = a repeat was not active; [ ] = dose if it differs, or a comment. A selection: hits, their analogues and other compounds. The true share with any hit is near 1%. Unless noted, calls come from the whole dose curve; as a rule, active = well fitted curve in the direction sought with a large enough effect; inconclusive = small, poorly fitted or top-dose-only effect, or another doubt; inactive = no such curve, though single readings can be large; an effect the other way counts as inactive or inconclusive.

SMILES | HEK293 viab | IP6K1 inhibitor | SNCA expr inhib | GPT2 inhibitor | IP6K1 inh cnf
C=CC[C@]1(O)CC[C@H]2[C@@H]3CCC4=CC(=O)CCC4=C3C=C[C@@]21C | i | -45 | i | i | i
COc1cc2c(cc1OCc1ccccc1)NC(=O)C21CCN(Cc2nccs2)CC1 | i | -33 | i | ? | ?
COc1ccc([C@@H]2CN(C(=O)C(=O)c3ccco3)[C@@H]3C4CCN(CC4)[C@@H]32)cc1 | i | i | i | i | nt
COc1cc2c(cc1Oc1ccccc1)NC(=O)C21CCN(c2cnccn2)CC1 | i | i | i | i | nt
CCCSc1ncc(CN2CCCC3(CCNC3)C2)cn1 (stereo not drawn) | i | i | i | i | nt
Cc1cccc(NC(=O)c2ccc(C(F)(F)F)cc2C(=O)O)n1 | i | i | nt | i | nt
O=C(Cc1cccc(Cl)c1)N1CCN(Cc2ccccc2-c2ccccc2F)CC1 | i[12.5 µM] | i | i | i | nt
CC12Cc3cn[nH]c3C=C1CCC1C2CCC2(C)C1CCC2(C)O (stereo not drawn) | i | -47 | nt | i | 7.3µM
CC[C@H]1CN2CC[C@H]1C[C@@H]2CNC(=S)Nc1ccc(N(C)C)cc1 | i | -33 | i | 8.9µM | i
CN1CCNc2cc(Nc3ccc(F)c(Cl)c3)ncc2C1 | i | i | i | i | nt
Cc1ccc([C@H]2CN(C(=O)C(=O)c3cccn3C)[C@@H]3C4CCN(CC4)[C@H]23)cc1 | i | -30 | i | i[11.5 µM] | i
CC(C)Cc1nc2cccnc2n1C1CCNCC1 | i | -33 | i | nt | i
O=c1oc2ccccc2c(O)c1Cc1c(O)c2ccccc2oc1=O | i | -25 | i | i | nt
CN(C)CCc1c[nH]c2cccc(O)c12 | i | i | i | 10µM | nt
N=c1c2c(-c3ccccc3)c(-c3ccccc3)n(Cc3ccccc3)c2ncn1C1CCC(O)CC1 (stereo not drawn) | i | nt | ? | i | i
CC(=O)[O][Hg][c]1ccccc1 | ? | -61 | ? | i | 0.65µM
CN(C)C(=O)[C@H]1CN2CCC1C[C@@H]2Cn1cc(C2(O)CCCCC2)nn1 (stereo partly drawn) | i | i | i | i | nt
CC(C)c1ccc(NC(=O)OC[C@H]2C[C@@H]3CCN2C[C@@H]3c2cc(C3CCCC3)nc(-c3ccncc3)n2)cc1 | ? | i | ? | i | nt
CC(C)(O)/C=C/C(=O)[C@](C)(O)[C@H]1[C@H](O)C[C@@]2(C)[C@@H]3CC=C4[C@@H](C[C@H](O)C(=O)C4(C)C)[C@]3(C)C(=O)C[C@]12C | ? | i | nt | i | nt
Cc1nc(-c2cccs2)cc([C@H]2CN3CC[C@H]2C[C@@H]3CO)n1 | i | i | 3.5µM | i | nt
CCN(CC)C(=O)[C@@H]1C=C2c3cccc4[nH]cc(c34)C[C@H]2N(C)C1 | i | -72 | i | ? | i
Cc1[nH]nc2ccc(-c3cncc(OC[C@@H](N)Cc4c[nH]c5ccccc45)c3)cc12 | 19µM! | i | 0.11µM | ? | nt
C#C[C@H]1CN2CC[C@H]1C[C@@H]2CNCc1ccc(OC)cc1 | i | i | i | i | nt
CC(N)Cc1c[nH]c2ccccc12 (stereo not drawn) | i | i | nt | i | nt
COCCn1c(C)cc(C(=O)N2[C@H]3CC[C@@H]2c2cnc(-c4ccc(F)cc4)nc2C3)c1C | ? | i | 25µM | i | nt
SMILES | HEK293 viab | IP6K1 inhibitor | SNCA expr inhib | GPT2 inhibitor | IP6K1 inh cnf
COc1cc2c(cc1OCC1CC1)NC(=O)C21CCN(c2ncc(F)cn2)CC1 | i | i | i | i | nt
CN(N=O)c1ccc(O)c(O)c1 | i | nt | i | 3.2µM | nt
Cc1nc(-c2ccco2)cc([C@H]2CN3CC[C@H]2C[C@@H]3CNC(=O)NC2CCCCC2)n1 | i | i | i | i | nt
N#Cc1nn(-c2c(Cl)cc(C(F)(F)F)cc2Cl)c(N)c1S(=O)C(F)(F)F (stereo not drawn) | i | -41 | i | i | ?
O=C1Nc2ccccc2C12CCN(Cc1cccc3ccccc13)CC2 | i | -47 | i | i | ?
CCOC(=O)CC(SP(=S)(OC)OC)C(=O)OCC (stereo not drawn) | i | -70! | i | ? | 18µM
CCOC(=O)c1ccc(N2CC3CCC(C2)N3CC(F)(F)F)nn1 | i | i | i | i | nt
CC(C)(O)C=CC(=O)[C@](C)(O)[C@H]1[C@H](O)C[C@]2(C)[C@@H]3CC=C4[C@@H](C=C(O)C(=O)C4(C)C)[C@]3(C)C(=O)C[C@@]12C | ? | nt | 14µM | ? | nt
CC(=O)O[C@H]1CC[C@@]2(CI)C(=CC[C@@H]3[C@@H]2CC[C@]2(C)C(=O)CC[C@@H]32)C1 | i | i | nt | ? | nt
CC1=C(O)C(=O)C=C2C1=CC=C1[C@@]2(C)CC[C@@]2(C)[C@@H]3C[C@](C)(C(=O)O)CC[C@]3(C)CC[C@]12C | 22µM | nt | 7.6µM | i | nt
C[C@]12CCC(=O)C=C1CC[C@@H]1[C@H]3CC[C@](C)(O)[C@@]3(C)CC[C@@H]12 | ? | i | i | i | nt
CCOC(=O)[C@H]1CN(C(=O)c2ccc(Cl)cc2)[C@]2(C)C(=O)N(CCOC)c3ccccc3[C@H]12 | nt | i | nt | nt | nt
CC[n+]1c(-c2ccccc2)c2cc(N)ccc2c2ccc(N)cc21 | i | -52 | i | ? | ?
O=C1Nc2ccccc2C12CCN(Cc1ccc(C(F)(F)F)cc1)CC2 | i | -32 | ? | i | ?
CCOC(=O)[C@H]1CN(C(=O)COc2ccccc2)[C@]2(C)C(=O)N(CCOC(C)=O)c3ccccc3[C@H]12 | nt | i | nt | nt | nt
CN1CCCCC1Cn1cc(C(=O)c2cc([N+](=O)[O-])ccc2I)c2ccccc21 (stereo not drawn) | 24µM | i | nt | ? | nt
Cc1nc(-c2cccs2)cc([C@H]2CN3CC[C@H]2C[C@@H]3CNC(=O)C(C)(C)C)n1 | i | i | i | i | nt
COc1cc2c(cc1OCC1CC1)NC(=O)C21CCN(c2nc(C)cnc2C)CC1 | i | -32 | i | i | i
COc1cc2c(cc1OCc1ccncc1)NC(=O)C21CCN(Cc2ccccc2)CC1 | i | i | i | i | nt
CCCCCOc1cc2c(cc1-c1cc(/C=C/C(=O)O)ccc1O)C(C)(C)CCC2(C)C | ? | -27 | nt | i | ?
O=C(NC[C@H]1C[C@@H]2CCN1C[C@@H]2CN1CCC(Cc2ccccc2)CC1)Nc1ccccc1 | i | i | ? | i | nt
CCOc1ccc2c(n1)CCNC2 | i[12.5 µM] | -26 | i | i | i
O=C(Nc1ccccc1)Nc1ccc2n(c1=O)C[C@H]1C[C@@H]2CN(C(=O)c2cccs2)C1 | i | i | i | i | nt
C#CC1(O)CCC2C3CCC4=CC(=O)CCC4=C3C=CC21C (stereo not drawn) | i | i | nt | i | nt
CC[C@H]1CN2CC[C@H]1C[C@@H]2CNC(=O)Nc1ccc(C(C)(C)C)cc1 | i | i | i | i | nt
